# In PubChem BioAssay (NCATS):
# Records with an inconclusive call do not appear. Entries that show only a call come without a potency. Active and inactive are the calls of the source. Calls follow the shape of the dose curve; as a rule, active = well fitted curve in the direction sought with a large enough effect; inconclusive = small, poorly fitted or top-dose-only effect, or another doubt; inactive = no such curve, though single readings can be large; an effect the other way counts as inactive or inconclusive.
# Assay: High Content Imaging Cell-Based qHTS for Inhibitors of the mTORC1 Signaling Pathway in MEF (Tsc2-/-, p53-/-) Cells (AID 2666);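 also: percent of cells scored positive for phospho-rpS6 Ser235/236 immunostaining by imaging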
# Conditions: series mostly up to 38.3 µM
# Summary of the method: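 Read-out: % positive cells per well, with thresholds from highest- and lowest-signal wells, based on phospho-rpS6 (Ser235/236) intensity normalized to Hoechst nuclear stain. Cells: Tsc2-/-, p53-/- MEFs carrying empty vector; compound 24 hrs, 37 degree Celsius.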
row,Compound,outcome
1,O=c1c(O)c(-c2ccc(O)c(O)c2)oc2cc(O)cc(O)c12,inactive
2,C[C@H]1c2cccc(O)c2C(O)=C2C(=O)[C@]3(O)C(O)=C(C(N)=O)C(=O)[C@@H](N(C)C)[C@@H]3[C@@H](O)[C@@H]21,inactive
3,NCCCCCC(=O)O,inactive
4,NC(CO)C(=O)NNCc1ccc(O)c(O)c1O (stereo not drawn),inactive
5,Cc1ccc(C(=O)Nc2ccc(S(=O)(=O)O)c3cc(S(=O)(=O)O)cc(S(=O)(=O)O)c23)cc1NC(=O)c1cccc(NC(=O)Nc2cccc(C(=O)Nc3cc(C(=O)Nc4ccc(S(=O)(=O)O)c5cc(S(=O)(=O)O)cc(S(=O)(=O)O)c45)ccc3C)c2)c1,inactive
6,Cc1cnc(C(=O)NCCc2ccc(S(=O)(=O)NC(=O)NC3CCCCC3)cc2)cn1,inactive
7,O=C(c1ccc(OCCN2CCCCC2)cc1)c1c(-c2ccc(O)cc2)sc2cc(O)ccc12,inactive
8,COc1cc2nc(N(C)CCCNC(=O)C3CCCO3)nc(N)c2cc1OC (stereo not drawn),inactive
9,CCCCc1oc2ccccc2c1C(=O)c1cc(I)c(OCCN(CC)CC)c(I)c1,inactive
10,CN1CCN(C2=Nc3cc(Cl)ccc3Nc3ccccc32)CC1,inactive
11,Clc1ccccc1C(c1ccccc1)(c1ccccc1)n1ccnc1,inactive
12,CC(C)C(=O)Nc1ccc([N+](=O)[O-])c(C(F)(F)F)c1,inactive
13,CCOC(=O)C(C)(C)Oc1ccc(Cl)cc1,inactive
14,Clc1ccc2c(c1)C(N1CCNCC1)=Nc1ccccc1O2,inactive
15,CN(Cc1cnc2nc(N)nc(N)c2n1)c1ccc(C(=O)N[C@@H](CCC(=O)O)C(=O)O)cc1,inactive
16,CN(C)CCCN1c2ccccc2CCc2ccc(Cl)cc21,inactive
17,OCCN(CCO)c1nc(N2CCCCC2)c2nc(N(CCO)CCO)nc(N3CCCCC3)c2n1,inactive
18,Cc1cn([C@H]2C[C@H](N=[N+]=[N-])[C@@H](CO)O2)c(=O)[nH]c1=O,inactive
19,O=C(Nc1ccc([N+](=O)[O-])cc1Cl)c1cc(Cl)ccc1O,inactive
20,O=C1Cc2cc(CCN3CCN(c4nsc5ccccc45)CC3)c(Cl)cc2N1,inactive
21,Clc1ccc2nsnc2c1NC1=NCCN1,inactive
22,COc1ccccc1OCCNCC(O)COc1cccc2[nH]c3ccccc3c12 (stereo not drawn),inactive
23,Cc1cc(C(C)(C)C)cc(C)c1CC1=NCCN1,inactive
24,COC(=O)Nc1nc2ccc(C(=O)c3cccs3)cc2[nH]1,inactive
25,CN1C(C(=O)Nc2ccccn2)=C(O)c2ccccc2S1(=O)=O,inactive
26,CC#C[C@]1(O)CC[C@H]2[C@@H]3CCC4=CC(=O)CCC4=C3[C@@H](c3ccc(N(C)C)cc3)C[C@@]21C,inactive
27,CCN1CCCC1CNC(=O)c1cc(S(=O)(=O)CC)c(N)cc1OC (stereo not drawn),inactive
28,COc1ccccc1OCC(O)CN1CCN(CC(=O)Nc2c(C)cccc2C)CC1 (stereo not drawn),inactive
29,CCOC(=O)c1ncn2c1CN(C)C(=O)c1cc(F)ccc1-2,inactive

# Assay: High Content Imaging Cell-Based qHTS for Inhibitors of the mTORC1 Signaling Pathway in MEF Cells (AID 2667);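 also: Tsc2-/- p53-/- MEFs stably re-expressing wild-type Tsc2 exposed 24 h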
# Conditions: series mostly up to 38.3 µM; activity change, negative = inhibition: at the top concentration
# Summary of the method: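 MEF (Tsc2-/-, p53-/-, WT Tsc2 re-expressed); cpd 24 h, 37 °C; PFA fix; Alexa-488 anti-p-rpS6 Ser235/236, PI, Hoechst; IN Cell imaging; Hoechst/Alexa-488 intensity ratio; % active cells, thresholds set from rapamycin and DMSO wells.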
row,Compound,"activity change, negative = inhibition"
1,O=c1c(O)c(-c2ccc(O)c(O)c2)oc2cc(O)cc(O)c12,-100% (inactive)
2,Cc1cnc(C(=O)NCCc2ccc(S(=O)(=O)NC(=O)NC3CCCCC3)cc2)cn1,-100% (inactive)
3,CC(C)C(=O)Nc1ccc([N+](=O)[O-])c(C(F)(F)F)c1,-100% (inactive)
4,CCOC(=O)C(C)(C)Oc1ccc(Cl)cc1,-100% (inactive)
5,CN(Cc1cnc2nc(N)nc(N)c2n1)c1ccc(C(=O)N[C@@H](CCC(=O)O)C(=O)O)cc1,-100% (inactive)
6,OCCN(CCO)c1nc(N2CCCCC2)c2nc(N(CCO)CCO)nc(N3CCCCC3)c2n1,-100% (inactive)
7,O=C1Cc2cc(CCN3CCN(c4nsc5ccccc45)CC3)c(Cl)cc2N1,-100% (inactive)
8,Clc1ccc2nsnc2c1NC1=NCCN1,-100% (inactive)

# Assay: Cytometry Cell-Based qHTS for Inhibitors of the mTORC1 Signaling Pathway in MEF cells (AID 2668); also: potency is read from the fitted curve at half-maximal effect;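 as to activity change, negative = inhibition: Tsc2-/- p53-/- mouse embryonic fibroblasts stably re-expressing wild-type Tsc2; percent cells positive for phospho-rpS6 Ser235/236 relative to propidium iodide stain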
# Conditions: mTORC1 pathway readout; series mostly up to 38.3 µM; activity change, negative = inhibition: at the top concentration
# Summary of the method: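 WT MEFs (Tsc2-/-, p53-/- stably re-expressing WT Tsc2) in DMEM + 10% FBS received compounds 24 hrs after plating, for 24 hrs at 37 degree Celsius. Fixed cells stained with Alexa-488 anti-phospho-rpS6 Ser235/236 and propidium iodide; laser-scanning cytometry read-out.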
Compound,"activity change, negative = inhibition",Potency
O=c1c(O)c(-c2ccc(O)c(O)c2)oc2cc(O)cc(O)c12,-15% (inactive),–
C[C@H]1c2cccc(O)c2C(O)=C2C(=O)[C@]3(O)C(O)=C(C(N)=O)C(=O)[C@@H](N(C)C)[C@@H]3[C@@H](O)[C@@H]21,1.05% (inactive),–
NCCCCCC(=O)O,1.59% (inactive),–
Cc1ccc(C(=O)Nc2ccc(S(=O)(=O)O)c3cc(S(=O)(=O)O)cc(S(=O)(=O)O)c23)cc1NC(=O)c1cccc(NC(=O)Nc2cccc(C(=O)Nc3cc(C(=O)Nc4ccc(S(=O)(=O)O)c5cc(S(=O)(=O)O)cc(S(=O)(=O)O)c45)ccc3C)c2)c1,3.86% (inactive),–
Cc1cnc(C(=O)NCCc2ccc(S(=O)(=O)NC(=O)NC3CCCCC3)cc2)cn1,4.31% (inactive),–
COc1cc2nc(N(C)CCCNC(=O)C3CCCO3)nc(N)c2cc1OC (stereo not drawn),-5.12% (inactive),–
CN1CCN(C2=Nc3cc(Cl)ccc3Nc3ccccc32)CC1,-1.65% (inactive),–
Clc1ccccc1C(c1ccccc1)(c1ccccc1)n1ccnc1,-2.21% (inactive),–
CC(C)C(=O)Nc1ccc([N+](=O)[O-])c(C(F)(F)F)c1,-12.1% (inactive),–
CCOC(=O)C(C)(C)Oc1ccc(Cl)cc1,8.49% (inactive),–
CN(Cc1cnc2nc(N)nc(N)c2n1)c1ccc(C(=O)N[C@@H](CCC(=O)O)C(=O)O)cc1,-24.2% (inactive),–
OCCN(CCO)c1nc(N2CCCCC2)c2nc(N(CCO)CCO)nc(N3CCCCC3)c2n1,6.3% (inactive),–
Cc1cn([C@H]2C[C@H](N=[N+]=[N-])[C@@H](CO)O2)c(=O)[nH]c1=O,-3.07% (inactive),–
O=C(Nc1ccc([N+](=O)[O-])cc1Cl)c1cc(Cl)ccc1O,–,1170 nM (active)
O=C1Cc2cc(CCN3CCN(c4nsc5ccccc45)CC3)c(Cl)cc2N1,-7.72% (inactive),–
Clc1ccc2nsnc2c1NC1=NCCN1,-22.6% (inactive),–
Cc1cc(C(C)(C)C)cc(C)c1CC1=NCCN1,2.92% (inactive),–
CN1C(C(=O)Nc2ccccn2)=C(O)c2ccccc2S1(=O)=O,-0.553% (inactive),–
CCN1CCCC1CNC(=O)c1cc(S(=O)(=O)CC)c(N)cc1OC (stereo not drawn),1.01% (inactive),–
COc1ccccc1OCC(O)CN1CCN(CC(=O)Nc2c(C)cccc2C)CC1 (stereo not drawn),0.176% (inactive),–
CCOC(=O)c1ncn2c1CN(C)C(=O)c1cc(F)ccc1-2,8.71% (inactive),–
